Bioassay records: PubChem, several laboratories
Insulin prom up: MIN6 insulin promoter up-regulation. MIN6 insulin promoter-GFP reporter, high-content imaging; active compounds read high. z-score at 5 µM. 190,000 compounds, 0.3% hits;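 active = z-score above 3 at 5 µM with at least 500 cells counted in the well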
INS promoter inh: TRM-6 insulin promoter activity inhibition. TRM-6 cells (human fetal islet line), insulin promoter-eGFP reporter, imaging; reporter expression induced with tamoxifen. inhibition, % at 2 µM. 130,000 compounds, 0.9% hits. AID 1273;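 active = inhibition above the mean plus 3 SD, with well images judged a real hit on visual review, cut at about 60% in these data, passing the limit was not always enough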
Autophagy HCS: alters autophagy in cells. AID 463193. 190,000 compounds, 0.98% hits. calls only at 10 µM (by protocol). MEF GFP-LC3 puncta imaging; test concentration mostly 10 µM;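 active = percentage of spot-positive cells more than 3 SD above its plate mean, without a fluorescence outlier flag or 80% toxicity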
WT yeast gro inh: growth inhibition of WT yeast, mitochondrial fusion screen; mitochondrial fusion phenotypic screen, WT strain; inhibition, % at 10 µM; 190,000 compounds, 2.1% hits; in the data active = inhibition above about 58%; tested in S. cerevisiae
Lmaj promast: Leishmania major promastigote growth inhibition; Leishmania major promastigotes, resazurin fluorescence viability; inhibition, % at 10 µM; 200,000 compounds, 9% hits; AID 1063; in the data active = inhibition above about 50%;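 note: promastigotes grown with compound for 44 hours at 28 °C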
Large screens that a line does not name were inactive. A selection: hits, their analogues and other compounds. The true share with any hit is near 11%.

COc1ccc(N2C(=O)NC(=O)/C(=C\c3ccc([N+](=O)[O-])s3)C2=O)cc1	Lmaj promast 97.3 (no result: INS promoter inh)
CN1C(=O)/C(=C/c2cccn2-c2ccc3ccccc3c2)C(=O)NC1=S	Lmaj promast 100.4
Cn1c(=O)cc(OCC(=O)N2CCN(C3CCCCC3)CC2)c2ccccc21	none (no result: INS promoter inh, Autophagy HCS)
COc1ccc(C(=O)c2nc3ccccc3n2C(C)C)cc1	Lmaj promast 50.8
CC(=O)Nc1ccc(C(=O)OCC(=O)Nc2ccc(Cl)cc2C(=O)c2ccccc2)cc1	none
CCOc1ccc(N2C(=O)NC(=O)/C(=C\c3cc(OC)c(OC)cc3[N+](=O)[O-])C2=O)cc1	Lmaj promast 56.1
Cc1cc(C)cc(N2C(=O)NC(=O)/C(=C\c3cccn3-c3ccc(Cl)cc3)C2=O)c1	Lmaj promast 92.0 (no result: INS promoter inh)
CCCCc1nc2ccccc2c(=O)n1-c1ccccc1O	none
S=P(Nn1cnnc1)(c1ccccc1)c1ccccc1	none (no result: INS promoter inh)
CCOc1ccc(NC(=O)C2C3c4ccccc4C(c4ccccc43)C2C(=O)O)cc1 (stereo not given)	none
CNC(C(=O)c1ccccc1)C(OC)c1ccccc1 (stereo not given)	WT yeast gro inh 79.5 (no result: INS promoter inh, Autophagy HCS)
Cc1cccc(NP(=O)(Oc2ccccc2F)Oc2ccccc2F)c1	Lmaj promast 56.8 (no result: Insulin prom up)
COc1ccccc1OP(=O)(Nc1cccnc1)Oc1ccccc1OC	Autophagy HCS active (no result: INS promoter inh)
CCN1CCN(C(=O)COc2ccc(S(=O)(=O)N(C)Cc3ccccc3)cc2)CC1	Lmaj promast 99.3
O=c1[nH]c(=O)n(-c2ccccc2)c(O)c1/C=C1/C(c2ccccc2)=Nc2ccccc21	Lmaj promast 78.8
COc1cc(CC2(CCc3ccncc3)C(=O)N(C)C(=O)N(C)C2=O)cc(OC)c1OC	none
COc1ccc(CCn2c(O)c(C=NCCCO)c(=O)[nH]c2=O)cc1OC	none (no result: INS promoter inh)
O=C1NC(=O)N(c2ccccc2)C(=O)/C1=C\c1ccccc1[N+](=O)[O-]	none (no result: INS promoter inh, Autophagy HCS, WT yeast gro inh, Lmaj promast)
N=C1c2ccccc2CN1c1ncccn1	none
CCOc1ccc(N2C(=O)NC(=O)/C(=C\c3ccc(N4CCOCC4)cc3C)C2=O)cc1	none
COc1ccc(CCN(C)Cc2c(F)cccc2F)cc1OC	none
Cc1[nH]c2c(Cl)cccc2c1CCN	Lmaj promast 56.5 (no result: WT yeast gro inh)
Cc1ccc(OP(N)(=O)Oc2ccc(C)cc2)cc1	none (no result: INS promoter inh)
COc1ccc(N2C(=O)/C(=C/C=C/c3ccccc3[N+](=O)[O-])C(=O)NC2=S)cc1	Lmaj promast 92.1
CC(N)Cc1c[nH]c2cc3c(cc12)OCCO3 (stereo not given)	none
CC(C)[N+](C)(CCC(C(N)=O)(c1ccccc1)c1ccccc1)C(C)C	none (no result: INS promoter inh, Autophagy HCS, Lmaj promast)
CC(C(=O)c1ccccc1)N1C(=O)c2ccccc2C1=O (stereo not given)	Lmaj promast 75.4
O=c1[nH]c(=O)n(C2CCCCC2)c(O)c1/C=C/C=Nc1ccccc1	none (no result: INS promoter inh, Autophagy HCS, WT yeast gro inh, Lmaj promast)
O=C(COc1ccccc1)N1CCN(CC2CC3C=CC2C3)CC1 (stereo not given)	Lmaj promast 90.7
NC1=NC(=O)C(c2ccccc2)O1 (stereo not given)	none (no result: INS promoter inh, Autophagy HCS, Lmaj promast)
CN1CCN(C(=O)COc2ccc(S(=O)(=O)N(C)Cc3ccccc3)cc2)CC1	none (no result: Insulin prom up)
CN1Cc2c(c(C#N)c(N)n(C)c2=S)CC1(C)C	none (no result: INS promoter inh)
Cc1ccc(C2=NCC(=O)N(CC(=O)N3CCCCC3)c3sc(C)c(C)c32)cc1	none
COc1cccc(NP(=O)(Oc2ccc(Cl)cc2)Oc2ccc(Cl)cc2)c1	WT yeast gro inh 63.4
c1ccc(CN2CCN(Cc3ccc4c(c3)OCCO4)CC2)cc1	Lmaj promast 79.7 (no result: INS promoter inh)
O=C(CNC(=O)OCc1ccccc1)Nc1ccc(Br)cc1C(=O)c1ccccc1	none
O=C(c1ccccc1F)c1cn(Cc2ccccc2)c2ccccc12	Lmaj promast 54.0
O=C1NC(=O)N(Cc2ccco2)C(=O)/C1=C/c1ccc(-c2cccc([N+](=O)[O-])c2)o1	Lmaj promast 98.8
O=C(O)CSC(=S)N1CC2CC(C1)c1cccc(=O)n1C2 (stereo not given)	none (no result: INS promoter inh)
COc1ccccc1N(CC(=O)NC1CCCC1)C(=O)c1cnn(C(C)C)c1	none (no result: Insulin prom up)
c1ccc(-c2ccc(-c3n(-c4ccccn4)c4ccccc4[n+]3-c3ccccn3)cc2)cc1	Autophagy HCS active, Lmaj promast 88.4
O=C(O)C1C2c3ccccc3C(c3ccccc32)C1C(=O)Nc1ccccc1 (stereo not given)	Lmaj promast 73.2
CC(C)C/C(=N/O)c1cn(C)c2ccccc12	none (no result: INS promoter inh)
COc1ccc(OC)c2c1CCC1NCCOC21 (stereo not given)	none
CCSc1cc(C2C(C#N)=C(N)Oc3n[nH]c(C)c32)c(C)o1 (stereo not given)	Lmaj promast 94.0
Cc1ccc(OCC(=O)N2CCN(Cc3ccc([N+](=O)[O-])cc3)CC2)cc1	none (no result: INS promoter inh, Autophagy HCS, WT yeast gro inh, Lmaj promast)
OC(Cn1c2ccccc2c2ccccc21)C[n+]1cccc2ccccc21 (stereo not given)	none (no result: Insulin prom up)
CCc1cccc(C)c1NC(=S)N1CC2CC(C1)c1cccc(=O)n1C2 (stereo not given)	none (no result: INS promoter inh)
O=C(COC(=O)c1ccc(O)cc1)Nc1ccc(Cl)cc1C(=O)c1ccccc1	WT yeast gro inh 76.5 (no result: INS promoter inh)
Clc1cccc(C2NCc3ccccc3-n3cccc32)c1 (stereo not given)	none (no result: INS promoter inh, Autophagy HCS, WT yeast gro inh, Lmaj promast)
CCOc1cccc(OCC)c2c(C)[n+](CC3CCCO3)c(C)c1-2 (stereo not given)	Lmaj promast 92.7
CCc1cccc(CC)c1NC(=S)N1CC2CC(C1)c1cccc(=O)n1C2 (stereo not given)	none (no result: INS promoter inh)
Cc1cc(C)cc(N2C(=O)NC(=O)/C(=C\c3cccn3-c3ccccc3)C2=O)c1	none
C#CC(CC)(CC)NC(=O)Nc1ccc(OCC)cc1	none
COC(=O)CNC(=O)c1cn(CCC#N)nc1-c1ccc(F)cc1	none
CC1CN(O)C2CCc3nonc3C12O (stereo not given)	none
O=P(Nc1cccc(F)c1)(Oc1ccccc1F)Oc1ccccc1F	none (no result: INS promoter inh, Autophagy HCS, WT yeast gro inh, Lmaj promast)
CCC(=O)OC1(c2cccc(C)c2)CC(C)N(C)CC1C (stereo not given)	none (no result: INS promoter inh)
Cc1ccc(C(=O)Nc2ccc(Cl)cc2C(=O)c2ccccc2)cc1	Lmaj promast 99.0 (no result: Insulin prom up, WT yeast gro inh)
Nc1cc2nc3ccccc3nc2cc1N	Insulin prom up 3.68 (no result: INS promoter inh, Autophagy HCS, WT yeast gro inh, Lmaj promast)
O=C(c1ccccc1F)c1cn(Cc2ccc(F)cc2)c2ccccc12	none (no result: Insulin prom up)
Cc1ccc(OCC(=O)N2CCN(CC3CC4C=CC3C4)CC2)cc1 (stereo not given)	Lmaj promast 77.7
Cn1cccc1/C=C1/C(=O)NC(=O)N(C(C)(C)C)C1=O	none (no result: INS promoter inh, Autophagy HCS, WT yeast gro inh, Lmaj promast)
O=C1NC(=S)NC(=O)C1=Cc1cccn1-c1ccc(O)cc1	Lmaj promast 100.0
O=C(CNC(=O)OCc1ccccc1)NCC(=O)Nc1ccc(Br)cc1C(=O)c1ccccc1	Lmaj promast 69.5
COC(=O)C1=Nc2ccccc2/C1=C\c1c(O)n(-c2ccc(Br)cc2)c(=O)[nH]c1=O	Lmaj promast 66.9
O=C(Cc1cc(=O)[nH]c(=O)[nH]1)N1CCN(CCO)CC1	none (no result: INS promoter inh)
Cc1cc(=O)[nH]c(SCc2nc3ccccc3c(=O)n2-c2ccccc2C)n1	Autophagy HCS active (no result: INS promoter inh)
CC(C)(C)c1ccc(O)c(CN2CCN(c3ccccc3)CC2)c1	INS promoter inh 82.3
COc1ccccc1CN1CCN(C(=O)COc2ccccc2)CC1	none
